Structures are written as SMILES. The source made the active and inactive calls.

These results are taken from PubChem BioAssay.

The target in this test is Homeobox protein Hox-A13 (Mus musculus) (UniProt Q62424). Put plainly: disruptors of Hoxa13 oligonucleotide interaction – biochemical, fluorescence polarization, labeled oligonucleotide, primary screen (AID 1185). The note with it: Hoxa13:DNA binding, 15 min, higher = more signal, called active from +8 up or from −8 down. In general terms: Polarisation of emitted light reports the rotation of a fluorescent probe.
Sequence of Homeobox protein Hox-A13 (Mus musculus) (Q62424 whole entry, looked up): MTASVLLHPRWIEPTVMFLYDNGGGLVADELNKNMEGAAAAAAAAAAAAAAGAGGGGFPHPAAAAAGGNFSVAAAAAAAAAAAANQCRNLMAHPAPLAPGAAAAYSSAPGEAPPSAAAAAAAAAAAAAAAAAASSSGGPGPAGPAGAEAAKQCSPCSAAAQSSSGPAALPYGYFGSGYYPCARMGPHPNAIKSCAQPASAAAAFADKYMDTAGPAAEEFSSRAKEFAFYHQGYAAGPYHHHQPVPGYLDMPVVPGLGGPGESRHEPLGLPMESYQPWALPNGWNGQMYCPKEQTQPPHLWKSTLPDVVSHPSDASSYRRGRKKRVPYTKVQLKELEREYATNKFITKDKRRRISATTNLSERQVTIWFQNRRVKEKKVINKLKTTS
Regarding `CCN1C(=O)[C@H]2[C@H]3[C@H](O)[C@H](O)CC(=NOC(C)CN4CCCc5nc(C)c(C)cc54)[C@@H]3CC[C@H]2C1=O` (stereo not given in full), the z-score is -10.2 (active).
As to `CC(=O)OC[C@H]1O[C@H](CC=NOC[C@@H](O)COCc2ccco2)C=C[C@@H]1OC(C)=O`, the z-score is -0.226 (inactive).
As for `CCN1C(=O)[C@H]2[C@H]3[C@H](O)[C@H](O)CC(=NNC(=O)OCc4ccccc4)[C@H]3CC[C@H]2C1=O`, the z-score is -1.7 (inactive).
As for `COC(=O)[C@H](C)NC(=O)CCC1CC(OC(=O)NCc2cccc3ccccc23)CC2(CCCC(COC(=O)NCCOc3ccccc3)O2)O1` (stereo not given in full), the figure is -6.3 (inactive); as for `COc1ccc(OC[C@H]2CN3[C@@H](CC[C@@H](C)[C@@H]3c3ccc(Br)cc3)C(=O)O2)cc1`, -0.626 (inactive).
As for `CCOC(=O)[C@H](Cc1ccccc1)NC(=O)CCC1CC(OC(=O)NCc2ccc3c(c2)OCO3)CC2(CCCC(COC(=O)NCCc3ccc(Cl)cc3)O2)O1` (stereo not given in full), the figure is -1.76 (inactive).
As for `O=C1[C@H]2CCn3c(=O)n(Cc4cc5c(cc4Cl)OCO5)c(=O)n3[C@H]2[C@H](O)[C@@H]2O[C@H]12`, the z-score was -0.543 (inactive).
The same measure for `COC(=O)CC=C1c2ccccc2[C@H](OC)[C@H]1C`: 0.281 (inactive).
Consider `CC(C)CON=C1C[C@@H](O)[C@@H](O)[C@@H]2[C@@H]3C(=O)N(Cc4ccc5c(c4)OCO5)C(=O)[C@@H]3CC[C@@H]12`, for which the z-score is -0.441 (inactive).
Turning to `C=CC[C@@H]1C=C[C@H](ON=CC[C@@H]2C=C[C@H](OC(C)=O)[C@@H](COC(C)=O)O2)[C@@H](CO)O1`, the z-score is -0.273 (inactive).
The same measure for `CC(=O)OC[C@H]1O[C@H](CCON=C(C)C)C=C[C@@H]1OC(C)=O`: 0.389 (inactive); for `CO[C@@H]1COC(=O)[C@H](COCc2ccccc2)NC(=O)CC=C[C@@H](C)[C@H](OC)COC(=O)[C@@H](C)NC(=O)CC=C[C@H]1C`: -1.83 (inactive); for `CC(C)[C@@H](OCc1ccccc1)[C@H](C)C=NO[C@H](C)c1cn([C@@H]2COC[C@H]2O)nn1`: -0.967 (inactive).
As for `CCOC(=O)[C@H](Cc1ccccc1)NC(=O)CCC1CC(OC(=O)NCCc2ccc(F)cc2)CC2(CCCC(COC(=O)NCCC(C)C)O2)O1` (stereo not given in full), the figure is -4.45 (inactive).
In the case of `CC(=O)OC[C@H]1O[C@@H](ON=C(C)CCC(=O)OC[C@H]2O[C@H](C#Cc3ccccc3)C=C[C@@H]2Oc2ccc(C)cc2)[C@H](OC(C)=O)[C@@H](OC(C)=O)[C@@H]1OC(C)=O`, the z-score is -3.79 (inactive).
